PubChem BioAssay (NCATS)
Records with an inconclusive call do not appear. Active and inactive are the calls of the source. Unless noted, calls follow the shape of the dose curve; as a rule, active = well fitted curve in the direction sought with a large enough effect; inconclusive = small, poorly fitted or top-dose-only effect, or another doubt; inactive = no such curve, though single readings can be large; an effect the other way counts as inactive or inconclusive.

How the values were obtained:
[1] = AP1 Signaling Pathway (AID 357; active = well fitted curve in either direction with a large enough effect, not every such curve was filed as active; also: % is scaled to controls: 0 for no effect and ±100 for the full control effect); conditions: ME-180 AP-1-bla reporter, EGF-induced, beta-lactamase ratio, 5 h; at 17.2 µM (top of the series) unless noted
Summary of the method: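 ME-180 cells with beta-lactamase reporter under AP-1 response element, stimulated with EC50 EGF; compounds tested in titration series, 5 h at 37 °C. CCF4 substrate added 2.5 h at room temperature; 460/530 nm emission ratio gave %activity and AC50.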

[2] = NFAT Signaling Pathway (AID 444; active = well fitted curve in either direction with a large enough effect, not every such curve was filed as active;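 also: carbachol stimulus at about its EC50 of 1 µM final; % is scaled to controls: 0 for no effect and ±100 for the full control effect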); conditions: Jurkat NFAT-bla M1, carbachol, beta-lactamase ratio, 5 h; at 17.2 µM (top of the series) unless noted
Summary of the method: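 Jurkat cells carrying an NFAT-driven β-lactamase reporter and co-transfected muscarinic M1 receptor were treated with compound plus carbachol (1 uM final, an EC50 level) for 5 h at 37 °C. CCF4 loading followed for 1 h at RT; 460/530 nm ratio gave %activity.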

[3] = Stat Signaling Pathway (AID 446; active = well fitted curve in either direction with a large enough effect, not every such curve was filed as active;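 also: ME-180 cervical cancer cells given 40 pM IL-6 alongside compound; SIE-controlled beta-lactamase reporter measured as 460/530 nm FRET emission ratio; % is scaled to controls: 0 for no effect and ±100 for the full control effect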)
Summary of the method: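 Screening format detects activators and inhibitors alike: ME-180 SIE-bla cells stimulated at 40 pM IL-6 for 5 hrs with compound, then dual-emission beta-lactamase read at 405 nm excitation.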

[4] = molecular target: Glucocorticoid receptor (Homo sapiens) (UniProt P04150); experiment: GR-GFP Redistribution (AID 450;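 active = compounds whose dose series gives a full or clear partial fitted curve of increased nuclear translocation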; also: potency is read from the fitted curve at half-maximal effect); conditions: U2OS GR-GFP nuclear translocation, laser cytometry, 2 h
[5] = molecular target: Glucocorticoid receptor (Homo sapiens) (UniProt P04150); experiment: GR-EFC Redistribution (AID 451; calls by dose curve; also: potency is read from the fitted curve at half-maximal effect); conditions: CHO-K1 GR-EFC translocation, beta-gal luminescence, 2 h
Summary of the method: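 CHO-K1 cells stably expressing nuclear-localized β-gal enzyme acceptor and GR fused C-terminally to the enzyme donor fragment; ligand-driven nuclear translocation restores β-gal by complementation. Compounds titrated up to 46 uM final, 2 h at 37 °C; luminescence read.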

[6] = molecular target: Mitogen-activated protein kinase 10 (Mus musculus) (UniProt Q61831); experiment: JNK3 AlphaScreen Assay (AID 530; active = well fitted curve in either direction with a large enough effect, not every such curve was filed as active;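 also: kinase came from lysate of stimulated human HepG2 cells; signal reports phosphorylation of biotinylated GST-cJun 1-79 at Ser73 with 10 µM ATP; % is scaled to controls: 0 for no effect and ±100 for the full control effect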)
Summary of the method: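 JNK3 came from HepG2 lysates pre-activated with IL-1beta and TNF-alpha and phosphorylated biotinylated GST-cJun (1-79) at 10 uM ATP, pH 7.6, room temperature. Compounds were titrated. AlphaScreen signal used anti-phospho-cJun (Ser73) antibody.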

[7] = molecular target: 3',5'-cyclic-AMP phosphodiesterase 4B (Homo sapiens) (UniProt Q07343); experiment: qHTS Assay for Inhibitors of PDE-IV (AID 607; active = well fitted activation curve with a large enough effect in the main read-out, with a control signal flat, not every such curve was filed as active; also: % of control where 0% means no effect)
Summary of the method: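 The readout is membrane depolarisation from a cAMP-sensing CNG channel, detected with a potential dye at ex 535/em 590. Cells were HEK293-derived (endogenous PDE-IV) at 1000 cells/well, titrated up to 22.9 uM final.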

[8] = molecular target: ATP-dependent 6-phosphofructokinase (Trypanosoma brucei brucei) (UniProt O15648); experiment: qHTS Assay to Find Inhibitors of T. brucei phosphofructokinase: hit validation (AID 492961)
Summary of the method: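 Percent activity derived from corrected luminescence, normalized between 0x and 1x enzyme controls, then fitted to concentration-response curves. Conditions: 1.25 nM PFK, 0.1 mM ATP, 0.5 mM F6P, 45 min RT.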

[9] = molecular target: Ubiquitin carboxyl-terminal hydrolase 1 (Homo sapiens) (UniProt O94782); experiment: Inhibitors of USP1/UAF1: Pilot qHTS (AID 504865);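 also: rhodamine fluorescence freed from ubiquitin-rhodamine substrate followed over time; top concentration of the series differs between compounds; % is scaled to controls: 0 for no effect and ±100 for the full control effect; nearly all actives have a fitted effect of over 35% in size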
Summary of the method: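 Enzyme-free wells gave the negative control, while test wells held 1nM USP1/UAF1 preincubated with compound for 15 min at room temperature. Ub-Rho at 150nM final started the reaction, and fluorescence at 480/540 nm was recorded kinetically.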

[10] = molecular target: Luciferin 4-monooxygenase (Photinus pyralis) (UniProt P08659); experiment: Biochemical firefly luciferase enzyme assay for NPC (AID 624030);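 also: purified P. pyralis luciferase at 10 nM with luciferin and ATP substrate; 0% = DMSO and -100% = full luciferase inhibition by PTC124 control; nearly all actives have a fitted effect of over 70% in size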
Summary of the method: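 Counter-screen for direct inhibition of the luciferase enzyme by approved-drug library compounds, run at 10 nM enzyme in 50 mM Tris acetate (final). Luminescence was read within 5 min of enzyme-buffer addition and normalized to PTC124 versus DMSO (0%).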

[11] = S16 Schwann cell viability assay (CellTiter-Glo assay) (AID 624031);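 also: cellular ATP luminescence as a viability measure; plate controls were DMSO-treated cells for no effect and cell-free wells for full effect; nearly all actives have a fitted effect of over 70% in size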
Summary of the method: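 Native S16 rat Schwann cells in DMEM/10% FBS without phenol red were incubated overnight, then exposed to compounds for 24 h at 37 °C/5% CO2. Viability was read as ATP luminescence (CellTiter-Glo), normalized to no-cell wells and DMSO (0%).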

[12] = S16 Schwann cell PMP22 intronic element firefly luciferase assay (AID 624032);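 also: plate controls were DMSO for no effect and PTC124 positive control mean for full effect; nearly all actives have a fitted effect of over 30% in size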
Summary of the method: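 Rat S16 Schwann cells stably carrying a PMP22 intronic element-driven Fluc reporter were seeded overnight, then exposed to compounds for 24 h at 37 °C. Luminescence was normalized to PTC124 (positive control) and DMSO (0% activity).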

[13] = S16 Schwann cell PMP22 intronic element beta-lactamase assay (AID 624044; calls by dose curve;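 also: 0% = DMSO and -100% = potassium clavulanate positive control; nearly all actives have a fitted effect of over 15% in size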); conditions: S16 rat Schwann cells, PMP22 element beta-lactamase FRET, 24 h; ratio activity, negative = inhibition: at 38.3 µM (top of the series)
Summary of the method: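 Rat S16 Schwann cells with beta-Lac driven by a PMP22 intronic element, compound-treated 24 h at 37 °C. LiveBLAzer FRET B/G read: 460 nm normalized to potassium clavulanate vs DMSO; 535 nm FRET as viability; concentration-effect curves classified.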

[14] = qHTS profiling for inhibitors of Plasmodium falciparum proliferation (AID 504749); also: nearly all actives have a fitted effect of over 60% in size; also: potency is read from the fitted curve at half-maximal effect;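 as to activity, negative = inhibition: 0% = DMSO vehicle and full inhibition = artemisinin control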; conditions: P. falciparum in erythrocytes, SYBR Green DNA, 72 h, at 12.8 µM (top of the series)
Summary of the method: (§1)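 P. falciparum-infected erythrocytes (0.3% parasitemia, 2.5% hematocrit final) were exposed to compounds for 72 h at 37 C in 5% CO2, then lysed with SYBR Green buffer overnight at room temperature; parasite DNA fluorescence was normalized to artemisinin and DMSO controls.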

3D7 = experiment: as above; conditions: P. falciparum in erythrocytes, SYBR Green DNA, 72 h; series mostly up to 28.7 µM
Summary of the method: as §1

AA1029 = experiment: as above; conditions: P. falciparum in erythrocytes, SYBR Green DNA, 72 h; series mostly up to 28.7 µM
Summary of the method: as §1

AS120 = experiment: as above; conditions: P. falciparum in erythrocytes, SYBR Green DNA, 72 h; series mostly up to 28.7 µM
Summary of the method: as §1

ATS189 = experiment: as above; conditions: P. falciparum in erythrocytes, SYBR Green DNA, 72 h; series mostly up to 28.7 µM
Summary of the method: as §1

C2A = experiment: as above; conditions: P. falciparum in erythrocytes, SYBR Green DNA, 72 h; series mostly up to 28.7 µM
Summary of the method: as §1

CP185 = experiment: as above; conditions: P. falciparum in erythrocytes, SYBR Green DNA, 72 h; series mostly up to 28.7 µM
Summary of the method: as §1

CP191 = experiment: as above; conditions: P. falciparum in erythrocytes, SYBR Green DNA, 72 h; series mostly up to 28.7 µM
Summary of the method: as §1

CP194 = experiment: as above; conditions: P. falciparum in erythrocytes, SYBR Green DNA, 72 h; series mostly up to 28.7 µM
Summary of the method: as §1

CP201 = experiment: as above; conditions: P. falciparum in erythrocytes, SYBR Green DNA, 72 h; series mostly up to 28.7 µM
Summary of the method: as §1

CP203 = experiment: as above; conditions: P. falciparum in erythrocytes, SYBR Green DNA, 72 h; series mostly up to 28.7 µM
Summary of the method: as §1

CP211 = experiment: as above; conditions: P. falciparum in erythrocytes, SYBR Green DNA, 72 h; series mostly up to 28.7 µM
Summary of the method: as §1

CP215 = experiment: as above; conditions: P. falciparum in erythrocytes, SYBR Green DNA, 72 h; series mostly up to 28.7 µM
Summary of the method: as §1

CP217 = experiment: as above; conditions: P. falciparum in erythrocytes, SYBR Green DNA, 72 h; series mostly up to 28.7 µM
Summary of the method: as §1

CP238 = experiment: as above; conditions: P. falciparum in erythrocytes, SYBR Green DNA, 72 h; series mostly up to 28.7 µM
Summary of the method: as §1

CP247 = experiment: as above; conditions: P. falciparum in erythrocytes, SYBR Green DNA, 72 h; series mostly up to 28.7 µM
Summary of the method: as §1

CP250 = experiment: as above; conditions: P. falciparum in erythrocytes, SYBR Green DNA, 72 h; series mostly up to 28.7 µM
Summary of the method: as §1

CP252 = experiment: as above; conditions: P. falciparum in erythrocytes, SYBR Green DNA, 72 h; series mostly up to 28.7 µM
Summary of the method: as §1

CP256 = experiment: as above; conditions: P. falciparum in erythrocytes, SYBR Green DNA, 72 h; series mostly up to 28.7 µM
Summary of the method: as §1

CP262 = experiment: as above; conditions: P. falciparum in erythrocytes, SYBR Green DNA, 72 h; series mostly up to 28.7 µM
Summary of the method: as §1

CP265 = experiment: as above; conditions: P. falciparum in erythrocytes, SYBR Green DNA, 72 h; series mostly up to 28.7 µM
Summary of the method: as §1

CP266 = experiment: as above; conditions: P. falciparum in erythrocytes, SYBR Green DNA, 72 h; series mostly up to 28.7 µM
Summary of the method: as §1

CP268 = experiment: as above; conditions: P. falciparum in erythrocytes, SYBR Green DNA, 72 h; series mostly up to 28.7 µM
Summary of the method: as §1

CP269 = experiment: as above; conditions: P. falciparum in erythrocytes, SYBR Green DNA, 72 h; series mostly up to 28.7 µM
Summary of the method: as §1

CP297 = experiment: as above; conditions: P. falciparum in erythrocytes, SYBR Green DNA, 72 h; series mostly up to 28.7 µM
Summary of the method: as §1

CP305 = experiment: as above; conditions: P. falciparum in erythrocytes, SYBR Green DNA, 72 h; series mostly up to 28.7 µM
Summary of the method: as §1

CP315 = experiment: as above; conditions: P. falciparum in erythrocytes, SYBR Green DNA, 72 h; series mostly up to 28.7 µM
Summary of the method: as §1

CP325 = experiment: as above; conditions: P. falciparum in erythrocytes, SYBR Green DNA, 72 h; series mostly up to 28.7 µM
Summary of the method: as §1

CP329 = experiment: as above; conditions: P. falciparum in erythrocytes, SYBR Green DNA, 72 h; series mostly up to 28.7 µM
Summary of the method: as §1

DIV17 = experiment: as above; conditions: P. falciparum in erythrocytes, SYBR Green DNA, 72 h; series mostly up to 28.7 µM
Summary of the method: as §1

DIV30 = experiment: as above; conditions: P. falciparum in erythrocytes, SYBR Green DNA, 72 h; series mostly up to 28.7 µM
Summary of the method: as §1

Dd2 = experiment: as above; conditions: P. falciparum in erythrocytes, SYBR Green DNA, 72 h; series mostly up to 28.7 µM
Summary of the method: as §1

ECU = experiment: as above; conditions: P. falciparum in erythrocytes, SYBR Green DNA, 72 h; series mostly up to 28.7 µM
Summary of the method: as §1

FAB9 = experiment: as above; conditions: P. falciparum in erythrocytes, SYBR Green DNA, 72 h; series mostly up to 28.7 µM
Summary of the method: as §1

JCK = experiment: as above; conditions: P. falciparum in erythrocytes, SYBR Green DNA, 72 h; series mostly up to 28.7 µM
Summary of the method: as §1

N140 = experiment: as above; conditions: P. falciparum in erythrocytes, SYBR Green DNA, 72 h; series mostly up to 28.7 µM
Summary of the method: as §1

P94_40 = experiment: as above; conditions: P. falciparum in erythrocytes, SYBR Green DNA, 72 h; series mostly up to 28.7 µM
Summary of the method: as §1

PC15 = experiment: as above; conditions: P. falciparum in erythrocytes, SYBR Green DNA, 72 h; series mostly up to 28.7 µM
Summary of the method: as §1

PC26 = experiment: as above; conditions: P. falciparum in erythrocytes, SYBR Green DNA, 72 h; series mostly up to 28.7 µM
Summary of the method: as §1

PC49 = experiment: as above; conditions: P. falciparum in erythrocytes, SYBR Green DNA, 72 h; series mostly up to 28.7 µM
Summary of the method: as §1

SC27B = experiment: as above; conditions: P. falciparum in erythrocytes, SYBR Green DNA, 72 h; series mostly up to 28.7 µM
Summary of the method: as §1

TAB113 = experiment: as above; conditions: P. falciparum in erythrocytes, SYBR Green DNA, 72 h; series mostly up to 28.7 µM
Summary of the method: as §1

Chain of Glucocorticoid receptor (Homo sapiens) (P04150 whole entry, looked up, the tested form may be a part): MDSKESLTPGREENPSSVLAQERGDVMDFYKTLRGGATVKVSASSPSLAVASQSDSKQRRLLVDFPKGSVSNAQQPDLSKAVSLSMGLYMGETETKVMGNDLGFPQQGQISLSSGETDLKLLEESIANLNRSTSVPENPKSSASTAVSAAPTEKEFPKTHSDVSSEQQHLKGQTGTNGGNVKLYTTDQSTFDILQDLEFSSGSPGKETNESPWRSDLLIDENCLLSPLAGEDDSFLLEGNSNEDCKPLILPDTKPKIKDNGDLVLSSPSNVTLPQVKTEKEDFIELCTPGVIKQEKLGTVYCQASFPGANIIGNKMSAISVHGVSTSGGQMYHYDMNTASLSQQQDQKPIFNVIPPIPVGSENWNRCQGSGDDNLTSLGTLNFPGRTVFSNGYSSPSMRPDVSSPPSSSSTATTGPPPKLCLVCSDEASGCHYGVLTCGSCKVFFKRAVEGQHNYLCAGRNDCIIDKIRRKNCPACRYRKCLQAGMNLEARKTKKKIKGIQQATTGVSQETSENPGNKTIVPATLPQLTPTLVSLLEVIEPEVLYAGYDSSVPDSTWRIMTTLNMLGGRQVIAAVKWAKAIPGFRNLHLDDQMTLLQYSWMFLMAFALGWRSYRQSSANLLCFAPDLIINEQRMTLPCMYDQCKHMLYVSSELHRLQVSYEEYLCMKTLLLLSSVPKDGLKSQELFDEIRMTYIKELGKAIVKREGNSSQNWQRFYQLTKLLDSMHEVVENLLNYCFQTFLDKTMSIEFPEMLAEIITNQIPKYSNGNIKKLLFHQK
Chain of 3',5'-cyclic-AMP phosphodiesterase 4B (Homo sapiens) (Q07343 whole entry, looked up): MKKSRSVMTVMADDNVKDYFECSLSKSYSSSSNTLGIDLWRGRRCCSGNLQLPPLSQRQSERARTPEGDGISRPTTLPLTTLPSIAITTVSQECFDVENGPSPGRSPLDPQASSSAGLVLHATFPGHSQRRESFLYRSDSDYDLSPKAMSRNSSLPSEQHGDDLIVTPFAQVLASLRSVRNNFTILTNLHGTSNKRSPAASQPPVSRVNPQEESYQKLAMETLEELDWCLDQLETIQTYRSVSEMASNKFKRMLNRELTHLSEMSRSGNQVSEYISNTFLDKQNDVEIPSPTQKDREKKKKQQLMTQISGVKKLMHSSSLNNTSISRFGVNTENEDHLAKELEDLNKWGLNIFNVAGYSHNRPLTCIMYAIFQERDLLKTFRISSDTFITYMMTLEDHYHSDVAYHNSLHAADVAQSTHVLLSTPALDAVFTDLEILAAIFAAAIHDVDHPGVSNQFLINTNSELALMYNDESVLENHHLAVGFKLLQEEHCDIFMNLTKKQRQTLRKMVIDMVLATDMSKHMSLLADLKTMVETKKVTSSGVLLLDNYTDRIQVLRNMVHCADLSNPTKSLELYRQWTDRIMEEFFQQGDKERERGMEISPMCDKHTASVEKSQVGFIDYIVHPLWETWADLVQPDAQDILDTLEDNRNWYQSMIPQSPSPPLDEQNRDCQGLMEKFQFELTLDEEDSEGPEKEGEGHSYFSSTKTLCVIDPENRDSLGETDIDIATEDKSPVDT
Chain of ATP-dependent 6-phosphofructokinase (Trypanosoma brucei brucei) (O15648 whole entry, looked up): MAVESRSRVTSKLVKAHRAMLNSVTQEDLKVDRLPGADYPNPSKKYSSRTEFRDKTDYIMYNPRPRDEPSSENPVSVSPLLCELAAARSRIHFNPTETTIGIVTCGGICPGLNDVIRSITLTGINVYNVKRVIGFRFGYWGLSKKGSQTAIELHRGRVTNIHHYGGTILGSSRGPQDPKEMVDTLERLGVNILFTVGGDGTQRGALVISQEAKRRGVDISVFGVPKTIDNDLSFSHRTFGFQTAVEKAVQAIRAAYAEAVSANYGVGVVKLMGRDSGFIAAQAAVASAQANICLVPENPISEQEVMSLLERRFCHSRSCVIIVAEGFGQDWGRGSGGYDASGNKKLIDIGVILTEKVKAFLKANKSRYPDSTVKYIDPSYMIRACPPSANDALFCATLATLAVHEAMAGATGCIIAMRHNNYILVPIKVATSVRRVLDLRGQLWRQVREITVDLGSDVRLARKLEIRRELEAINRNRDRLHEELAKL
Chain of Luciferin 4-monooxygenase (Photinus pyralis) (P08659 whole entry, looked up): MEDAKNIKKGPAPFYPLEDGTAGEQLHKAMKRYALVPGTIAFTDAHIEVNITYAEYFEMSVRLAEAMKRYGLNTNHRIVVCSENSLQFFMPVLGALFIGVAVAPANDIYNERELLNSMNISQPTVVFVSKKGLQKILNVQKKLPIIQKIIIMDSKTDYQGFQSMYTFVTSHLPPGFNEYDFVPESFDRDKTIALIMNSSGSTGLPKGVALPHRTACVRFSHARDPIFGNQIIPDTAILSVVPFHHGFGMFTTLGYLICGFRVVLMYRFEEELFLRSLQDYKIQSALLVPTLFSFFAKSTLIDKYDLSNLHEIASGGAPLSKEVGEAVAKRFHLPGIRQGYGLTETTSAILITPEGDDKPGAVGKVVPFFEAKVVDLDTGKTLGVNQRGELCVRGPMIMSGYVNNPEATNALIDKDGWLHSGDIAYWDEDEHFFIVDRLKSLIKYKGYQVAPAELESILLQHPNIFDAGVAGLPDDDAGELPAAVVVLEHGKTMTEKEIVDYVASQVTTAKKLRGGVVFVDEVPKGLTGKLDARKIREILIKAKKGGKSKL
Chain of Ubiquitin carboxyl-terminal hydrolase 1 (Homo sapiens) (O94782 whole entry, looked up): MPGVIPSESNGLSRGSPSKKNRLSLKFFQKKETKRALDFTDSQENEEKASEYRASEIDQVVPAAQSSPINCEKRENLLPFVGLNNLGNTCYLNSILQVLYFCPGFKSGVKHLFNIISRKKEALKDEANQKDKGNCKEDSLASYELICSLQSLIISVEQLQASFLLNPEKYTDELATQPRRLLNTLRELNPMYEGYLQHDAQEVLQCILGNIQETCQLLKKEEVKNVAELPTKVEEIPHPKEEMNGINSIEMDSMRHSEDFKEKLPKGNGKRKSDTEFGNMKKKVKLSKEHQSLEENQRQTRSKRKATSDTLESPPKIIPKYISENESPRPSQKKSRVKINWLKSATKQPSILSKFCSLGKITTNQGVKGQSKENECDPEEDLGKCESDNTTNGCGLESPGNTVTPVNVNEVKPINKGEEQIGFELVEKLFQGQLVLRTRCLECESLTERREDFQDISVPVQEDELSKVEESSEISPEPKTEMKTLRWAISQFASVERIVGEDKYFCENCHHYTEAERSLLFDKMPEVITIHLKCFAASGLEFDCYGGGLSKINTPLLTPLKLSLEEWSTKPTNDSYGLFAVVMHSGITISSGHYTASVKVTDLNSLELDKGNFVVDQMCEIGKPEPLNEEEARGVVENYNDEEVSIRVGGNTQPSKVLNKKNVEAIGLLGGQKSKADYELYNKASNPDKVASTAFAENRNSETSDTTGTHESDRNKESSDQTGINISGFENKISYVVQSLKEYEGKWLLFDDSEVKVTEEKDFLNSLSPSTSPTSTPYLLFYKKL

CN(C)[C@H]1C(=O)C(C(N)=O)=C(O)[C@]2(O)C(=O)C3=C(O)c4c(O)cccc4[C@@](C)(O)[C@H]3C[C@@H]12
active: Potency (Dd2) 1.78 µM
inactive: activity change, negative = inhibition [1] 11.4% | activity change, negative = inhibition [2] -2.46% | outcome [3] | Potency [4] > 20.6 µM | Potency [5] > 20.6 µM | outcome [6] | outcome [7] | outcome [8] | Potency [9] | Potency [10] | Potency [11] | Potency [12] | Potency [13] | activity, negative = inhibition ([14]; parasite line A) -27.8% | activity, negative = inhibition ([14]; parasite line B) -27.1% | Potency (3D7) | Potency (AA1029) | Potency (AS120) | Potency (ATS189) | Potency (C2A) | Potency (CP185) | Potency (CP191) | Potency (CP194) | Potency (CP201) | Potency (CP203) | Potency (CP211) | Potency (CP215) | Potency (CP217) | Potency (CP238) | Potency (CP247) | Potency (CP250) | Potency (CP252) | Potency (CP256) | Potency (CP262) | Potency (CP265) | Potency (CP266) | Potency (CP268) | Potency (CP269) | Potency (CP297) | Potency (CP305) | Potency (CP315) | Potency (CP325) | Potency (CP329) | Potency (DIV17) | Potency (DIV30) | Potency (ECU) | Potency (FAB9) | Potency (JCK) | Potency (N140) | Potency (P94_40) | Potency (PC15) | Potency (PC26) | Potency (PC49) | Potency (SC27B) | Potency (TAB113)
